The source of these data is PubChem BioAssay AID651699 (Sanford-Burnham Center for Chemical Genomics, 2012).

Each structure is given as a SMILES string. In all, about 360,000 compounds went through this assay and about 2,100 (0.58%) were called active. Shown is part of a subset that was picked to be rich in actives. Unmarked numbers belong to inactive results. No stated cut-off is given here; in the data, active means inhibition above about 36%; inactive means the rest.

The target of this assay is NEDD8-conjugating enzyme Ubc12 (Homo sapiens) + NEDD8-activating enzyme E1 regulatory subunit (Homo sapiens) (UniProt P61081+Q13564). The assay is described as follows: inhibitors of cullin neddylation, primary screen, biochemical, TR-FRET, uHTS, NAE and Ubc12 (AID 651699). Particulars: at 25 µM, hits give high values.
Sequence of NEDD8-conjugating enzyme Ubc12 (Homo sapiens) + NEDD8-activating enzyme E1 regulatory subunit (Homo sapiens) (P61081 whole entry, looked up): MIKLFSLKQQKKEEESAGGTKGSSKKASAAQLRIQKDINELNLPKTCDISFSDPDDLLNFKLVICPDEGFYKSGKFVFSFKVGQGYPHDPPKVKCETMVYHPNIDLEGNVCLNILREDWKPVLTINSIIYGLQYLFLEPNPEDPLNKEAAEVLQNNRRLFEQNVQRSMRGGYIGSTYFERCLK
Sequence of NEDD8-conjugating enzyme Ubc12 (Homo sapiens) + NEDD8-activating enzyme E1 regulatory subunit (Homo sapiens) (Q13564 whole entry, looked up): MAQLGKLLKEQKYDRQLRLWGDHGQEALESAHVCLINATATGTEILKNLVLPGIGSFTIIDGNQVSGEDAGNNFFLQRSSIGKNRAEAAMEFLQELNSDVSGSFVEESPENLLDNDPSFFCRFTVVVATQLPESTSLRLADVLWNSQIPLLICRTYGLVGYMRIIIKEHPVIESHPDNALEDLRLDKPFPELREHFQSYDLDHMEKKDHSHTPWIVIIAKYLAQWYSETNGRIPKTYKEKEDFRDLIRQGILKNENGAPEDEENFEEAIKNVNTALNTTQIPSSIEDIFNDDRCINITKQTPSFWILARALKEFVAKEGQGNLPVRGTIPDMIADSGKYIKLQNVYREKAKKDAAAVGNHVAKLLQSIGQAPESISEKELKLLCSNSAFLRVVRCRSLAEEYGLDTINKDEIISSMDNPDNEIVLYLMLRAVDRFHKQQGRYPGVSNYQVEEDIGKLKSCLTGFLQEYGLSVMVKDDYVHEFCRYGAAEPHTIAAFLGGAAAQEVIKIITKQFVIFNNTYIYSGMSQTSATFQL
In the case of `CC(C)CN(C(=O)COC(=O)c1ccc2ccccc2c1)c1c(N)n(Cc2ccccc2)c(=O)[nH]c1=O`, the inhibition is 3.53%.
For the compound `Cc1ccc(C)c(NC(=O)NNC(=O)c2ccc3ccccc3c2O)c1`, the inhibition is 41.2% (active).
On to `CC(C)CC1(C)NC(=O)N(CC(=O)Nc2ccc3c(c2)OCCO3)C1=O` (stereo not drawn), for which the inhibition is -8.52%.
Regarding `COc1ccccc1N1CCN(C(=O)c2ccc(NC3=NC4CS(=O)(=O)CC4S3)cc2)CC1` (stereo not drawn), the inhibition is 0.72%.
As for `CCOC(=O)c1cn(CC)c2cc(F)c(F)cc2c1=O`, the inhibition was 6.4%.
As for `CC(=O)Nc1cc(-c2ccc(N3CCN(C)CC3)cc2)cn2c(-c3cccc(C(=O)N(C)C)c3)cnc12`, the inhibition is 0.78%.
As for `O=C(NC(Cc1c[nH]c2ccccc12)C(=O)N/N=C/c1ccc(Br)cc1)c1cccs1` (stereo not drawn), the inhibition is -5.72%.
As for `O=C(CCc1nnc(Cc2ccc3c(c2)OCO3)o1)NCCc1ccccc1Cl`, the inhibition is -1.6%.
With `O=C(NCCc1ccc(F)cc1)c1n[nH]c2ccccc12`, the inhibition was 9.02%.
Consider `CCC(C)c1ccc(NC(=S)NCc2ccccn2)cc1` (stereo not drawn), for which the inhibition was 3.21%.
In the case of `CCOc1ccc(NC(=O)C2CCCN(C(=O)Nc3ccccc3)C2)cc1` (stereo not drawn), the inhibition is -6.95%.
In the case of `COc1cccc(/C=N/Nc2cc(C)nc(-c3ccccc3O)n2)c1O`, the inhibition is 40.2% (active).
With `CC(=O)Nc1cc(-c2ccc(N3CCN(C)CC3)cc2)cn2c(-c3ccc(F)cc3)cnc12`, the inhibition is 42.2% (active).
For the compound `COc1ccc(CCN2C(=O)C3CC=C(C)CC3C2=O)cc1OC` (stereo not drawn), the inhibition was 1.1%.
Consider `Fc1ccccc1/C=N/Nc1cc(N2CCCCC2)ncn1`, for which the inhibition was 9.65%.
`O=C1c2cccc(OCC(=O)N3N=C(c4cccs4)CC3c3ccc(F)cc3)c2CCN1Cc1ccccc1` (stereo not drawn): the inhibition was -25.8%.
For `CC(C)C1N=C2c3ccccc3N=C(SCC(=O)c3ccc(O)c(O)c3)N2C1=O` (stereo not drawn), the inhibition is -18.8%.
Consider `O=c1c2c(nc3cc(-c4cccc(Cl)c4)[nH]n13)CCCC2`, for which the inhibition was 40.3% (active).
In the case of `Cc1cc(C)c(C=NNc2nc3c([nH]2)c(=O)n(C)c(=O)n3C)c(C)c1`, the inhibition is 39.2% (active).
The figure for `O=C(CCl)NNc1cccc(Cl)n1` is 3.4%.
As for `NC(=O)C1(C(N)=O)OC1c1ccc(Cl)cc1Cl` (stereo not drawn), the inhibition was -3.19%.
As for `COc1ccc2[nH]c(=O)c(CN(CC3CCCO3)C(=O)Nc3ccccc3)cc2c1` (stereo not drawn), the inhibition is 21.1%.
As to `COc1ccc(N(CC(=O)N/N=C/c2cccs2)S(=O)(=O)c2ccc(OC)c(OC)c2)cc1`, the inhibition was -15.8%.
In the case of `O=C(CN1CCN(c2ccccc2O)CC1)NC(=O)NCc1ccccc1`, the inhibition was 1.32%.
With `CC(C)c1ccc(CC(=O)N2CCC2(C)C(=O)NS(=O)(=O)c2ccc(C(C)(C)C)cc2)cc1` (stereo not drawn), the inhibition is -0.27%.
In the case of `Cc1cccc(CC(=O)Nc2c3c(nn2-c2cccc(Cl)c2)CS(=O)C3)c1` (stereo not drawn), the inhibition is 4.67%.
Take `O=C(Nc1cc(F)ccc1F)c1ccc2c(=O)n3c(nc2c1)CCC3`: the inhibition was 8.53%.
In the case of `CC(=O)NCCc1ccc(S(=O)(=O)Nc2ccc(C)c(S(=O)(=O)N3CCOCC3)c2)cc1` it was 0.16%; in that of `Cc1ncc(CO)c(/C=N/NC(=O)c2cccc(S(=O)(=O)N3CCCC3)c2)c1O`, 47.2% (active); in that of `CCN(/N=C/c1ccc(N(C)C)cc1)c1nc2ccccc2[nH]1`, 47.9% (active).
In the case of `CCOc1ccc(C2c3[nH]c4ccccc4c3CCN2Cc2cn(CC)nc2C)cc1` (stereo not drawn) it was 22.4%.
In the case of `Cc1ccc(C(=O)NNC(=O)OC(C)(C)C)c(Cl)c1` it was -8.95%; in that of `Oc1ccc(-c2[nH]ncc2-c2nc3ccccc3s2)c(O)c1`, -10.2%.
Turning to `Cc1cc(N)n2nc(-c3ccc(C(C)(C)C)cc3)cc2n1`, the inhibition was 40.5% (active).
As for `CCOc1cc(C(=O)Nc2ccc(S(=O)(=O)Nc3cnc4ccccc4n3)cc2)cc(OCC)c1OCC`, the inhibition was 6.73%.
With `CN(C)c1ccnc2sc(C(=O)c3ccccc3)c(N)c12`, the inhibition was 42.8% (active).
In the case of `Cc1ccc(-n2c(SCC(=O)Nc3ncc(Cl)cc3Cl)nc3ccccc32)cc1` it was 3.23%.
Take `CC(C)NC(=S)Nc1cccc2cnccc12`: the inhibition is 0.89%.
For the compound `CN(CC(=O)Nc1ccc(F)c(F)c1F)C(=O)C1CC(=O)N(C2CCCC2)C1` (stereo not drawn), the inhibition was 1.3%.
In the case of `Cc1nc2ccc(S(=O)(=O)NC(C(=O)N3CCCCCC3)C(C)C)cc2s1` (stereo not drawn) it was 1.31%; in that of `CCC(CC)C(=O)N1CC(=O)Nc2ccc(Br)cc2C1c1ccccc1` (stereo not drawn), -1.94%; in that of `COc1cccc(Cn2cc(/C=N/NC(=O)c3cc(O)cc(O)c3)c3ccccc32)c1`, 57.8% (active).
In the case of `COc1ccc(-c2cc(C(=O)N(C)CC(=O)Nc3ccccc3Cl)c3ccccc3n2)cc1OC`, the inhibition is 46.6% (active).
Consider `NC(=O)CN1CCCC1c1ccc2c(c1)OCCO2` (stereo not drawn), for which the inhibition is 0.21%.
As for `Cc1ccnc(NC(=O)C(C)N2C(=O)c3ccccc3C2=O)c1` (stereo not drawn), the inhibition was 9.23%.
For the compound `CCOc1cc(/C=N/NC(=O)c2ccncc2)cc(Br)c1O`, the inhibition is -8.9%.
For the compound `COc1ccccc1/C=C/C(=O)NC(=S)N1CCOCC1`, the inhibition is -10.5%.
In the case of `Cc1cc(C)c(C)c(S(=O)(=O)N2CCN(C(=O)c3ccc4c(=O)n5c(nc4c3)CCC5)CC2)c1C`, the inhibition is 20.1%.
As to `O=C(NNC1=NCCC1)c1cccc(S(=O)(=O)N2CCCCC2)c1`, the inhibition is 3.17%.
In the case of `N#Cc1cccc(OC(=O)c2ccc3c(=O)n4c(nc3c2)CCC4)c1` it was -4.93%; in that of `COc1ccc2nc(C)cc(Nc3cccc(C(=O)O)c3)c2c1`, -12.3%; in that of `COc1ccc(C(=O)NC(C)c2nccs2)cc1OC1CCN(C(C)C)CC1` (stereo not drawn), -0.68%.
In the case of `CCOc1ccc2[nH]c(C(=O)N/N=C/c3cccc(OC)c3OC)cc2c1` it was 45.1% (active); in that of `CN(Cc1nc2ccccc2c(=O)[nH]1)Cc1cc(=O)oc2ccc3ccccc3c12`, 10.8%; in that of `O=C(c1cc(-c2ccco2)nc2ccccc12)N(Cc1nnc(-c2ccc(Cl)cc2)o1)C1CC1`, 38.9% (active).
For the compound `COc1cccc(NC(=O)c2nn(-c3ccc(OC)cc3OC)c(=O)c3ccccc23)c1`, the inhibition is -9.58%.
The figure for `CCN(CC(=O)NCc1cccs1)c1nnnn1-c1ccccc1` is 0.19%.
Regarding `COC(=O)c1ccc2c(c1)S(=O)(=O)NC(=NCCCN1CCOCC1)S2`, the inhibition was -10.1%.
`O=C(NCc1cccc(Cl)c1)C1CCN(c2nnc(N3CCCC3=O)s2)CC1`: the inhibition was 9.68%.
`CCOC(=O)C1=C(N)N2C(=O)C(C)SC2=C(C(=O)OCC)C1c1cc(OC)c(OC)c(OC)c1` (stereo not drawn): the inhibition is -1.53%.
The figure for `COc1ccc(/C=C(\C#N)c2c[nH]c3ccccc23)cc1` is 44.5% (active); for `CC(C)C[C@H]1CNC(=O)C(=O)N1C[C@@H]1CCCN1C[C@H](Cc1ccccc1)N1C[C@H](CC(C)C)N(CC2CCCCCC2)C(=O)C1=O` it is 7.12%; for `Cc1cccc(OCC(=O)NCCNC(=O)c2cccnc2)c1` it is 2.8%.
As for `COCCNC(=O)c1ccc2nc(Cc3ccc(OC)c(OC)c3)oc2c1`, the inhibition was -5.61%.
The figure for `C=CCNC(=O)C1CC=CCC1C(=O)O` (stereo not drawn) is 4.38%; for `C=CCNC(=O)c1ccc2c3n(nc2c1)-c1ccc(C)cc1CO3` it is 49.5% (active).
With `CCOC(=O)CSc1nc2c(c(=O)n(Cc3ccccc3Cl)c(=O)n2C)n1C`, the inhibition was -3.76%.
The figure for `COc1ccc(CCNC(=O)CCCCCNC(=O)N2CCn3c2nc2ccccc23)cc1OC` is 7.99%; for `O=C(Nc1ccc(-c2cscn2)cc1)C1CCCN(Cc2ccc(CO)o2)C1` (stereo not drawn) it is 5.08%.
As to `CC1(C(=O)NS(=O)(=O)c2ccc(C#N)cc2)CCN1C(=O)CC1CCCC1` (stereo not drawn), the inhibition is -3.86%.
In the case of `COCCNC(=O)CN(Cc1ccco1)C(=O)CCC(=O)Nc1nccs1` it was 0.84%; in that of `Cc1ccc(/C=C2\CCn3c2nc2cc(C(=O)O)ccc2c3=O)c(C)c1`, 31.9%.
On to `CC1CCC2CCCCC2N1C(=O)c1cc([N+](=O)[O-])cc([N+](=O)[O-])c1` (stereo not drawn), for which the inhibition is -35.2%.
For the compound `CCN(CC)c1ccc(/C=N/NC(=O)CNC(=O)c2cccs2)cc1`, the inhibition is 55.1% (active).
With `CC(C)Cc1nc(N2CCOCC2)c(C#N)c2c1CCC2`, the inhibition is 44.8% (active).
With `COc1ccc2[nH]c(C(=O)N/N=C/c3cc(OC)c(OC)c(OC)c3)cc2c1`, the inhibition was 59.3% (active).
As for `CC(=O)NNC(=O)c1csc(Cc2c(Cl)sc3ccc(Cl)cc23)n1`, the inhibition was 45.8% (active).
In the case of `O=C1N[C@H](Cc2c[nH]c3ccccc23)COC(=O)[C@H](Cc2ccc(F)cc2)C/C=C\C[C@H]1CC(=O)N(CCO)Cc1ccccc1`, the inhibition was -4.67%.
In the case of `Cc1ccc(S(=O)(=O)NNC(=O)Nc2cccc3ccccc23)cc1`, the inhibition was -0.11%.
With `CCOc1ccc(/C=N\NC(=O)c2c(C)nc3cc(C)ccn23)cc1`, the inhibition was 2.94%.
For the compound `Cc1cc2cc(CN(Cc3cccs3)Cc3nnnn3CC3CCCO3)c(=O)[nH]c2cc1C` (stereo not drawn), the inhibition is 4.8%.
In the case of `O=C1Nc2ccc([N+](=O)[O-])cc2C1=Nc1cccc(CO)c1`, the inhibition was -19.4%.
With `COC(=O)C1=CN(C)C=C(C(=O)OC)C1c1ccc(Cl)cc1Cl`, the inhibition was 42.5% (active).
The figure for `COC(=O)C1=CN(c2ccc(F)c(F)c2)C=C(C(=O)OC)C1c1ccc([N+](=O)[O-])cc1` is -12.5%.
Turning to `CC(=O)NC1CCN(CC(=O)Nc2nccs2)CC1`, the inhibition was -3.21%.
For the compound `COc1ccc(OC)c(/C=N/NC(=O)c2ccc[n+](CC(=O)c3ccccc3)c2)c1`, the inhibition is -1.66%.
The figure for `COc1cccc(/C=N/NC(=O)C(=O)N2CCCC2)c1` is -14.6%; for `O=C(CN1C(=O)CC(c2ccccc2)=Nc2ccccc21)NC1CCCCC1` it is -13.9%; for `COc1ccccc1-c1cc(NC(C)=O)c2ncc(-c3ccc(F)cc3)n2c1` it is 38.6%.
Consider `COc1ccc(CN(CC(=O)NC2CCCC2)C(=O)CCC(=O)Nc2cc(C)on2)cc1`, for which the inhibition was 6.41%.
The figure for `O=C(CNC(=O)c1ccccc1Br)NNC(=O)c1cccs1` is 7.39%; for `Nc1nnnn1CC(=O)N/N=C/c1ccc(-c2cccc(Cl)c2)o1` it is 49.1% (active).
In the case of `N#Cc1ccccc1CN1C(=O)S/C(=C/c2cccn2-c2cccc(C(=O)O)c2)C1=O` it was -29.6%.
